Pf growth 48h = P. falciparum growth inhibition at 48 hours (one generation) | P. falciparum luciferase growth in erythrocytes, 48 h | Potency, µM (titrated, usually from 28.7 µM), for inactives: at the top dose activity change, negative = inhibition, hits mostly inhibitors | 5.9% of 310,000 active | AID 504832; also: % is scaled to controls: 0 for no effect and ±100 for the full control effect
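First compound was added to culture medium, then infected red cells at 0.1% parasitemia and 2% hematocrit (final). After incubation at 37 C under 5% CO2, luciferase detection reagent was dispensed and light output recorded.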
AMA1 RON2 block = disrupts binding of P. falciparum AMA1 to RON2; AlphaScreen AMA1-biotinylated RON2 peptide binding; Potency, µM (titrated, usually from 58.2 µM), inactives show top-dose activity change, negative = inhibition, most hits filed as inhibitors; 0.2% of 360,000 active;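 also: 0% = vehicle wells and -100% = peptide control; nearly all actives have a fitted effect of over 45% in size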
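AMA1 (3D7) with his tag at 25 nM final met compounds first, then biotinylated RON2 peptide at 25 nM; detection used donor plus acceptor beads, 10 µg/mL apiece, read by AlphaScreen after 30 min at room temperature.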
Pf growth 96h = P. falciparum growth inhibition at 96 hour, primary screen for plastid delayed-death inhibitors; P. falciparum luciferase reporter growth, 96 h; Potency, µM (series often up to 28.7 µM), without a hit: top-dose activity change, negative = inhibition, actives largely listed as inhibitors; 6.9% of 320,000 active; AID 504834; also: % is scaled to controls: 0 for no effect and ±100 for the full control effect
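Erythrocytes infected with luciferase-expressing P. falciparum were dispensed at 2% hematocrit and 0.05% parasitemia (final), then incubated with compounds 96 hours at 37 C in 5% CO2. Luminescence after detection reagent addition reported growth.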
Sm TGR inh = S. mansoni TGR enzyme inhibition. purified TGR, DTNB reduction, TNB absorbance 405 nm. Potency, µM (highest dose often 114 µM), without a hit: at the top dose activity change, negative = inhibition, most hits filed as inhibitors. 3% of 360,000 active. AID 485364; also: % is scaled to controls: 0 for no effect and ±100 for the full control effect; nearly all actives have a fitted effect of over 60% in size
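Kinetic colorimetric format: TGR-catalysed, NADPH-driven DTNB reduction monitored via TNB absorbance. Enzyme dispensed at 20 nM; compound exposure 15 min at room temperature before reaction start.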
NS1 inh = influenza NS1 inhibition | 0.4% of 270,000 active | Potency, µM (titrated, usually from 46.1 µM), for inactives: top-dose activity, positive = more growth; calls by dose curve; also: actives are rising curves; nearly all actives have a fitted effect of over 50% in size
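Compounds were scored for reversing the slow growth caused by influenza A NS1 in S. cerevisiae, measured by optical density at 600 nm. Assay medium contained 2% galactose at pH 6.0; NS1-free yeast of the same strain were the positive control.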
* = called active by the depositor; ? = inconclusive; . = no result given; [ ] = remark or other dose. Hits are enriched below; roughly 11% of the tested compounds scored in any of these assays. Unless noted, calls follow the shape of the dose curve; as a rule, active = well fitted curve in the direction sought with a large enough effect; inconclusive = small, poorly fitted or top-dose-only effect, or another doubt; inactive = no such curve, though single readings can be large; an effect the other way counts as inactive or inconclusive. Potency is read from the fitted curve at half-maximal effect.

SMILES | Pf growth 48h | AMA1 RON2 block | Pf growth 96h | Sm TGR inh | NS1 inh
O=C(Cn1nnc2ccccc21)c1ccc(Br)cc1 | 43% | -2% | 48% | 8% | -2%
Fc1ccc(OCCCCCn2ccnc2)cc1 | -24% | 2% | 4.1µM* | -1% | 2%
CC1=C(C(=O)Nc2ccc(C)cc2C)C(C(C)C)n2nc(SCc3ccccc3Cl)nc2N1 (stereo not given) | . | . | . | 3% | .
CCOc1ccc(CCNC(=O)CN2CCN(Cc3ccc(F)cc3)C2=O)cc1OCC | . | -4% | -3% | 7% | -1%
Cc1ccccc1-n1ncc2c1CC(C)(C)CC2NC(=O)C1=CC(=O)CC(C)(C)O1 (stereo not given) | ? | 14% | 9.3µM* | -25% | 3%
CC(Oc1ccc(Br)cc1)c1nc2c3ccccc3nc(=S)n2[nH]1 (stereo not given) | 1.5µM* | 53% | ? | -1% | .
O=S(=O)(Nc1cccc(-c2cn3c(n2)SCC3)c1)c1ccccc1 | -10% | 3% | -22% | -7% | 3%
C[N+]1(C)CCC(=C(c2ccccc2)c2ccccc2)CC1 | 4.1µM* | -5% | 5.9µM* | 0% | .
O=C(O)c1cccnc1SCc1cccc(Cl)c1 | 12% | -4% | 0% | 5% | .
CC(=C/c1ccccc1)/C=N/NC(=O)c1cccs1 | 254% | -13% | -66% | 12% | -53%
Oc1c(Br)cc(Br)cc1CNc1cnc2ccccc2c1 | ? | 10% | -17% | 13µM* | -30%
CCCCN1/C(=C/c2cccc[n+]2C)Sc2cc(NC(C)=O)ccc21 | 4.1µM* | -6% | 11% | 15% | 1%
COC(=O)C1=C(c2ccc(Cl)c(C(F)(F)F)c2)C[C@@H]2CC[C@H]1N2C(=O)NCCOc1ccccc1Cl | 9.3µM* | -1% | 6.6µM* | -12% | .
CCCCOc1ncnc2c1[nH]c1ccc(OCC)cc12 | 32% | 0% | 5% | 7% | -10%
CCN(CC)c1ccc(NC(=O)CN2CCN(S(=O)(=O)c3ccc(C(C)C)cc3)CC2)cc1 | . | . | . | -8% | .
CC(=O)N(CCP(=O)(c1ccccc1)c1ccccc1)Cc1ccco1 | -9% | -9% | 9.3µM* | -33% | 2%
O=C(/C=C/c1ccccn1)c1cc(Cl)cc(Cl)c1O | ? | 82% | ? | 40µM* | -42%
Cc1c(C(=O)N2CCC(Cc3ccccc3)CC2)cccc1[N+](=O)[O-] | 14% | -10% | 103% | 15% | 3%
CCN(CC)C(=O)CC(c1ccc(F)cc1)c1ccco1 (stereo not given) | ? | 0% | -24% | 28µM* | 20%
Cc1ccccc1-c1cc2nc(NCc3ccccc3)n(C)c(=O)c2s1 | . | 0% | . | . | .
Nc1nc(CCl)nc(Nc2cccc3ccccc23)n1 | ? | 18% | 13µM* | 16µM* | 7%
O=C1C(=O)c2ccc(-c3ccccc3)cc2-c2ccccc21 | 10µM* | 4% | 3.7µM* | -8% | -40%
Cc1cccc(CCN2C(N(C)C)=NC[C@@H]2Cc2ccccc2)c1 | . | 5% | . | . | .
O=C(O)c1cc(-c2ccc(-c3ccc(F)cc3)o2)nc2ccccc12 | 160% | -7% | 120% | 13µM* | -9%
CC(OC(=O)c1cc(S(=O)(=O)N2CCOCC2)ccc1Br)C(=O)N1CCOCC1 (stereo not given) | ? | 0%[11.6 µM] | ? | -20% | .
SMILES | Pf growth 48h | AMA1 RON2 block | Pf growth 96h | Sm TGR inh | NS1 inh
O=C(NCC(=O)N(Cc1ccccc1)C(C(=O)NC1CCCC1)c1cccnc1)c1ccco1 (stereo not given) | 1% | 54% | 17µM* | 0% | -2%
COCCNC(=O)Cn1ncc2c(C)n(Cc3ccc(C)cc3)c(C)c2c1=O | . | . | . | -3% | .
Cc1cc(Cl)ccc1OCCCC(=O)N1CCN(C(=O)c2ccco2)CC1 | -4% | -7% | ? | 50µM* | -10%
COc1ccc(-c2csc(NC(=O)CCNC(=O)c3ccco3)n2)cc1OC | 12µM* | -5% | ? | -1% | .
COc1ccc(CNC(=O)CN2C(=O)NC3(CCCCCC3)C2=O)cc1OC | 0% | 6% | 0% | -9% | .
O=C(Nc1ccc(Nc2ccncc2)cc1)c1ccc(Nc2ccnc3ccc([N+](=O)[O-])cc23)cc1[N+](=O)[O-] | 1.5µM* | ? | 0.52µM* | ? | 8%
O=C(Nc1cccc(S(=O)(=O)N2CCCCC2)c1)c1ccccc1NS(=O)(=O)c1ccc(F)cc1 | 12µM* | -1% | 8.3µM* | -1% | 6%
Oc1c(C(c2cccc(Cl)c2)N2CCOCC2)sc2nc(-c3ccco3)nn12 (stereo not given) | . | . | . | -1% | .
O=C1CN(C(=O)COC(=O)[C@@H]2CCCN2S(=O)(=O)c2ccc(Cl)cc2)c2ccccc2N1 | . | 1% | . | . | .
COc1cccc(NC(=O)Cn2c(=O)n(-c3ccccc3)c(=O)c3ccc(C(=O)NCc4ccc5c(c4)OCO5)cc32)c1 | . | . | . | -6% | .
CC(C)(Oc1ccc(Cl)cc1)C(=O)Nc1c2c(nn1C(C)(C)C)CS(=O)(=O)C2 | 7% | 17% | ? | -14% | .
Cc1cccc(N(Cc2cc3ccc(C)cc3[nH]c2=O)C(=O)c2ccco2)c1 | ? | -5% | 10µM* | 4.5µM* | 3%
CCN1CCN(c2nc3c(c(=O)[nH]c(=O)n3C)n2Cc2cccc(C)c2)CC1 | . | 7% | . | . | .
c1ccc(-c2nc(-c3nccc4ccccc34)oc2-c2ccccc2)cc1 | 45% | 1% | 33% | 0% | -6%
Cn1c(=O)c(=O)n(C)c2cc(S(=O)(=O)N3CCCC3C(=O)Nc3cccc(F)c3)ccc21 (stereo not given) | . | . | . | 4% | .
CCC(C)C(NC(=O)c1ccccc1NC(=O)c1ccco1)C(=O)NNC(=O)c1ccncc1 (stereo not given) | 10µM* | 113% | ? | -14% | 3%
C=CCSc1nnc(Cc2cc(=O)[nH]c(=O)[nH]2)n1-c1cc(C)ccc1C | ? | 25% | 21% | 22µM* | 7%
Oc1cc(Cc2ccccc2)cnc1CN1CCOCC1 | 2.9µM* | 8% | ? | ? | -6%
O=C(c1ccccc1NS(=O)(=O)c1ccccc1[N+](=O)[O-])N1CCCC1 | -2% | -2% | 27% | -1% | -2%
COCCN1CCN(c2cc(-c3ccccc3)nc3cc(-c4cccc(F)c4)nn23)CC1 | 12µM* | 22% | ? | -2% | -26%
COC(=O)c1cn(C(=O)c2cccc(Br)c2)c2ccccc12 | . | -10% | 208% | 6% | -4%
O=C1c2cc(F)ccc2-n2c1nc1ccccc1c2=O | 0.033µM* | 5% | 0.029µM* | -1% | -58%
CCN(CC)CCNC(=O)c1c(O)c2ccccc2n(Cc2ccccc2)c1=O | 12µM* | 8% | 4.1µM* | 10% | -7%
COc1ccc(OC)c(CN2CCN(CCc3ccccc3)C(CCO)C2)c1 (stereo not given) | -11% | 5% | 13µM* | -7% | 2%
CCOC(=O)c1[nH]c2ccccc2c1NC(=O)c1ccc(S(=O)(=O)N2CCCC2)cc1 | ? | -7% | 12µM* | -8% | -10%
